Our source for the cell viability and kynurenine production values is the supplement of paper PMC13094657.

± gives the standard deviation of the averaged measurements.

For experiment [1], the system named is MDA-MB-231. Description: cell viability relative to vehicle unstimulated control (fraction); higher = more viable cells. To be noted: pre-treatment time: 18 h then 24 h IFNg/TNF.
For experiment [2], the system named is MDA-MB-231. In words: kynurenine production, fold change vs DMSO IFNg/TNF control; higher = more kynurenine produced (less inhibition). To be noted: pre-treatment time: 18 h then 24 h IFNg/TNF. An outline of the steps: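 In 96-well plates, MDA-MB-231 cells (7 × 10^4/well) were given 24 h to settle, pre-treated for 18 h with each natural product in 0.1% DMSO, and stimulated for 24 h with IFNγ (1 U/ml) and TNF (6.25 ng/ml) at 37°C. Supernatants were processed with trichloroacetic acid and p-dimethylaminobenzaldehyde and read at 492 nm against 0–100 μM standards. In the first screening round, kynurenine production, as fold change over same-plate cytokine-stimulated vehicle wells, was averaged over duplicate plates.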
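For cell viability relative to vehicle unstimulated control in this document: viability of the cells left after supernatant collection, read with Deep Blue dye added for 4 h, as absorbance at 570 nm minus 600 nm.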

With `C=C1CC/C=C(\C)CC[C@@H]2[C@@H]1CC2(C)C` [β-Caryophyllene] (compound dose: 10 uM), the cell viability in the experiment on MDA-MB-231 [1] was 0.9919 ± 0.0069. The kynurenine production with MDA-MB-231 [2] stood at 0.844 ± 0.19.
Take `C=C1CC[C@@H]2[C@](C)(COC(=O)CCC(=O)O)[C@H](OC(=O)CCC(=O)O)CC[C@@]2(C)[C@@H]1/C=C/C1=CCOC1=O` [Dehydroandrographolide succinate] (compound dose: 10 uM): the cell viability with MDA-MB-231 [1] worked out at 0.898 ± 0.11. For the same compound, the kynurenine production with MDA-MB-231 [2] came to 1.2 ± 0.089.
For `C/C=C(/C)C(=O)O[C@H]1[C@H](O)[C@]2(COC(C)=O)[C@H](O)C[C@]3(C)C(=CC[C@@H]4[C@@]5(C)CC[C@H](O[C@@H]6O[C@H](C(=O)O)[C@@H](O[C@@H]7O[C@H](CO)[C@@H](O)[C@H](O)[C@H]7O)[C@H](O)[C@H]6O[C@@H]6O[C@H](CO)[C@@H](O)[C@H](O)[C@H]6O)[C@](C)(CO)[C@@H]5CC[C@]43C)[C@@H]2CC1(C)C` [Isoescin IB] (compound dose: 10 uM), the cell viability with MDA-MB-231 [1] worked out at 1.08 ± 0.074. In the experiment on MDA-MB-231 [2], the kynurenine production turned out to be 0.802 ± 0.12.
In the same order, the values of `CC1=CCC2C[C@H]1C2(C)C` [(1R)-α-Pinene] (compound dose: 10 uM) are 0.932 ± 0.081 and 0.79 ± 0.12.
The corresponding values for `C/C1=C\[C@H]2C(=O)[C@@H](C)C[C@]2(O)C(=O)/C(C)=C/[C@@H]2[C@H](CC1)C2(C)C` [jolkinol C] (compound dose: 10 uM) are 1.07 ± 0.041 and 0.868 ± 0.087.
On to `CC(C)=CCC[C@](C)(O)[C@H]1CC[C@]2(C)[C@@H]1[C@H](O)C[C@@H]1[C@@]3(C)CC[C@H](O)C(C)(C)[C@@H]3[C@@H](O[C@@H]3O[C@H](CO)[C@@H](O)[C@H](O)[C@H]3O[C@@H]3O[C@@H](C)[C@H](O)[C@@H](O)[C@H]3O)C[C@]12C` [Ginsenoside Rg2] (compound dose: 10 uM), for which the cell viability in the experiment on MDA-MB-231 [1] is 1.01 ± 0.095. For the same compound, the kynurenine production in the experiment on MDA-MB-231 [2] was found to be 0.974 ± 0.061.
`OCC1=C[C@@H](O)[C@]2(O[C@@H]3O[C@H](CO)[C@@H](O)[C@H](O)[C@H]3O[C@@H]3O[C@H](CO)[C@@H](O)[C@H](O)[C@H]3O)C=CO[C@@H](O[C@@H]3O[C@H](CO)[C@@H](O)[C@H](O)[C@H]3O)[C@H]12` [Rehmannioside D] (compound dose: 10 uM): in the experiment on MDA-MB-231 [1], the cell viability amounted to 1.05 ± 0.29. The kynurenine production in the experiment on MDA-MB-231 [2] was 0.941 ± 0.072.
With `CC1(C)[C@@H](O)CC[C@]2(C)[C@H]3CC=C4[C@@H]5C[C@@]6(C)C[C@H](OC6=O)[C@]5(C)CC[C@@]4(C)[C@]3(C)CC[C@@H]12` [Wilforlide A] (compound dose: 2 uM), in the experiment on MDA-MB-231 [1], the cell viability amounted to 0.877 ± 0.047. Also, in the experiment on MDA-MB-231 [2], the kynurenine production amounted to 0.834 ± 0.13.
As for `C=C1C[C@]23C[C@@]1(O)CC[C@H]2[C@@]12C=C[C@H](O)[C@@](C)(C(=O)O1)[C@H]2[C@@H]3C(=O)O` [Gibberellic acid] (compound dose: 10 uM), in the experiment on MDA-MB-231 [1], the cell viability was determined as 0.951 ± 0.013. Further, the kynurenine production in the experiment with MDA-MB-231 [2] was determined as 0.799 ± 0.11.
On to `CCOC(=O)/C=C/c1ccccc1` [Ethyl cinnamate] (compound dose: 10 uM), for which the cell viability in the experiment on MDA-MB-231 [1] turned out to be 0.988 ± 0.085. Further, the kynurenine production with MDA-MB-231 [2] worked out at 1.14 ± 0.11.
The corresponding values for `CC1CCC(C(C)C)C(O)C1` (single isomer, unassigned; (-)) [(-)-Menthol] (compound dose: 10 uM) are 0.899 ± 0.076 and 0.988 ± 0.27.
In the case of `CC(=O)O[C@@H]1C[C@@]23C[C@@]24CC[C@H](O[C@@H]2OC[C@@H](O)[C@H](O)[C@H]2O)C(C)(C)[C@@H]4CC[C@H]3[C@]2(C)C[C@@H]3O[C@]4(C[C@@H](C)[C@@H]3[C@@]12C)OC[C@@]1(C)O[C@@H]41` [26-Deoxyactein] (compound dose: 10 uM), the cell viability with MDA-MB-231 [1] came out at 0.9809 ± 0.0077. In addition, the kynurenine production in the experiment on MDA-MB-231 [2] worked out at 0.911 ± 0.22.
The corresponding values for `C[C@@H]1O[C@@H](O[C@H]2[C@H](O[C@H]3CC[C@@]4(C)[C@@H](CC[C@]5(C)[C@@H]4CC=C4[C@@H]6CC(C)(C)CC[C@]6(C(=O)O[C@@H]6O[C@H](CO[C@@H]7O[C@H](CO)[C@@H](O)[C@H](O)[C@H]7O)[C@@H](O)[C@H](O)[C@H]6O)CC[C@]45C)[C@]3(C)CO)OC[C@H](O)[C@@H]2O)[C@H](O)[C@H](O[C@@H]2O[C@H](CO)[C@@H](O)[C@H](O)[C@H]2O)[C@H]1O` [Macranthoidin A] (compound dose: 10 uM) are 0.901 ± 0.011 and 1.08 ± 0.014.
Regarding `C/C=C(/C)C(=O)O[C@H]1C(C)=C[C@]23C(=O)[C@@H](C=C(CO)[C@@H](O)[C@]12O)[C@H]1[C@@H](C[C@H]3C)C1(C)C` [Ingenol Mebutate] (compound dose: 10 uM), in the experiment with MDA-MB-231 [1], the cell viability came out at 1.01 ± 0.026. The kynurenine production with MDA-MB-231 [2] stood at 0.691 ± 0.18.
Turning to `Cc1ccc(C(C)C)cc2c(C)ccc1-2` [Guaiazulene] (compound dose: 10 uM), in the experiment with MDA-MB-231 [1], the cell viability amounted to 1.1 ± 0.013. Further, the kynurenine production in the experiment with MDA-MB-231 [2] is 0.915 ± 0.21.
As to `COC(=O)[C@]12OC[C@]34[C@H]([C@@H](O)[C@@H]1O)[C@@]1(C)CC(=O)C(O)=C(C)[C@@H]1C[C@H]3OC(=O)[C@H](OC(=O)C=C(C)C)[C@@H]24` [Brusatol] (compound dose: 10 uM), in the experiment with MDA-MB-231 [1], the cell viability turned out to be 0.432 ± 0.034. Moreover, in the experiment on MDA-MB-231 [2], the kynurenine production was found to be 0.1176 ± 0.00049.
`CC1(C)CCCC2(C)C1CCC1(C)OCCC12` (centres undefined) [Ambroxide] (compound dose: 10 uM): the cell viability in the experiment with MDA-MB-231 [1] came out at 0.964 ± 0.053. Further, in the experiment with MDA-MB-231 [2], the kynurenine production was 0.891 ± 0.13.
